Reference: PubChem BioAssay (NCATS)
Records with an inconclusive call do not appear. Values without a mark were called inactive. Calls come from the whole dose curve; as a rule, active = well fitted inhibition curve with a large enough effect; inconclusive = small, poorly fitted or top-dose-only effect; inactive = flat fitted curve, though single readings scatter.

Tested on: MCC-26
Assay: qHTS assay to identify novel small-molecules to repurpose for Merkel cell carcinoma treatment (AID 1296009); note: nearly all actives have a fitted effect of over 60% in size
Settings: MCC and control cell lines, CellTiter-Glo viability, 72 h; series mostly up to 46 µM; activity change, negative = cytotoxicity: at the top concentration
Description: MCC is a rare and aggressive neuroendocrine skin cancer with limited treatment options. Approximately 80% of MCCs have the Merkel cell polyomavirus (MCPyV) DNA integrated into the host genome (virus-positive: VP-MCC) and viral oncogenes drive oncogenesis. The remaining MCCs are virus-negative (VN-MCC) and are caused by UV mutagenesis. To identify novel treatments for VP-MCC and/or VN-MCC we screened three VP-MCC cell lines (WAGA, MKL-1, MKL-2), three VN-MCC cell lines (MCC-13, MCC-26, UISO), and four immortalized, non-transformed control cell lines (HaCaT, HEK293T, CRL7250, NIH-3T3) against ~2,400 compounds in the NCGC Pharmaceutical Collection (NPC) and ~1,900 compounds in the Mechanism Interrogation PlatE (MiPE). Using cell viability as a readout (CellTiter-Glo assay) we found both overlapping and distinct drugs that can be repurposed for the treatment of VP-MCC and VN-MCC.
A high-throughput screen was conducted in 1536-well white flat bottom plates (Corning) on a Kalypsys robotic system. Cell lines WAGA, MKL-1, MKL-2, MCC-13, MCC-26, UISO, HaCaT, HEK293T, CRL7250, and NIH-3T3 were screened against 2 small molecule annotated drug libraries NPC and MIPE in dose response (8 and 11 pt. respectively) measuring cell viability after 72 hours of incubation. […] A 1,536 pintool (Kalypsys) was used to transfer 23 nL of compound in DMSO to the 1,536-well assay plates. After 72 hr incubation at 37 degree celsius, 2.5 uL of CellTiter-Glo (Promega) was dispensed into each well using a BiorapTR. Plates were incubated at room temperature for 10 min, transferred to a ViewLux (PerkinElmer) and the luminescence was recorded using an exposure time of 2 seconds. Relative luminescence units (RLUs) were normalized to in-plate controls (no cells as a positive (cytotoxicity) control, DMSO as negative control) and the normalized data was processed using NCATS in-house software.
% is set by controls: 0 for no effect and ±100 for the full control effect.

Compared with `O=C(CN1CCNCC1)NC1CCCCC1`, `CN1CCN(C(=O)C2CCCCC2)CC1` is higher in “activity change, negative = cytotoxicity” value: -19.1% for the first, 5.52% for the second.

Going from `CCOC(=O)OC(C)OC(=O)[C@@H]1N2C(=O)[C@@H](NC(=O)[C@H](N)c3ccccc3)[C@H]2SC1(C)C` (stereo not given in full) to `CC(=O)SC[C@@H](Cc1ccccc1)C(=O)NCC(=O)OCc1ccccc1`, the “activity change, negative = cytotoxicity” value falls from 11% to 9.27%.

Going from `O=C(O)CCCCC1CCSS1` (stereo not given) to `NCC1CCC(C(=O)Oc2ccc(CCC(=O)O)cc2)CC1` (stereo not given), the “activity change, negative = cytotoxicity” value rises from 9.96% to 11.7%.

Going from `C[C@@H]1CCC[C@H](C)N1` to `Cc1ccc2c(c1)c1c3n2CCNC3CCC1` (stereo not given), the “activity change, negative = cytotoxicity” value falls from 3.01% to -4.19%.

First: Cc1cc(O)cc(C)c1Cl
Second: Cc1cccc(C(=O)O)c1O
The “activity change, negative = cytotoxicity” value of the first is lower: 3.47% for the first, 13.2% for the second.

Compared with `CC(CN(C)C)C(C)(O)Cc1ccc(Cl)cc1` (stereo not given), `COc1ccc(C(=O)NCc2ccc(OCCN(C)C)cc2)cc1OC` is higher in “activity change, negative = cytotoxicity” value: 8.43% for the first, 9.97% for the second.

Going from `COCC(=O)Nc1c(I)c(C(=O)NCC(O)CO)c(I)c(C(=O)N(C)CC(O)CO)c1I` (stereo not given) to `CC(=O)N(CC(O)CO)c1c(I)c(C(=O)NCC(O)CO)c(I)c(C(=O)NCC(O)CO)c1I` (stereo not given), the “activity change, negative = cytotoxicity” value rises from -9.05% to 11.4%.

Compared with `COC(=O)N/N=C/c1c[n+]([O-])c2ccccc2[n+]1[O-]`, `O=C(O)c1ccccc1C(=O)Nc1ccc(S(=O)(=O)Nc2nccs2)cc1` is lower in “activity change, negative = cytotoxicity” value: -0.121% for the first, -3.14% for the second.

First: CCN1CC(CCN2CCOCC2)C(c2ccccc2)(c2ccccc2)C1=O (stereo not given)
Second: CCOc1ccccc1O[C@H](c1ccccc1)[C@H]1CNCCO1
The “activity change, negative = cytotoxicity” value of the first is lower: -0.854% for the first, 5.47% for the second.

Compared with `CCCCCCCCCCCCCCCCCCO`, `CC(N)CCCC(C)(C)O` (stereo not given) is higher in “activity change, negative = cytotoxicity” value: 0.521% for the first, 15.6% for the second.

Going from `O=c1[nH]c(=O)n([C@H]2C[C@H](O)[C@@H](CO)O2)cc1I` to `CN[C@@H]1[C@H](O)[C@H](NC)[C@H]2O[C@@]3(O)C(=O)C[C@@H](C)O[C@H]3O[C@@H]2[C@H]1O`, the “activity change, negative = cytotoxicity” value rises from 6.3% to 10.5%.

Going from `Nc1c2c(nc3c1CCC3)CCCC2` to `CC[C@]12CCCN3CCc4c(n(c5ccccc45)[C@@](O)(C(=O)OC)C1)[C@@H]32`, the “activity change, negative = cytotoxicity” value rises from -8.97% to -1.31%.

Compared with `CC(C)=CCC[C@@](C)(O)[C@H]1CC=C(C)CC1`, `CN[C@@H]1[C@@H](O)[C@@H](O[C@@H]2[C@H](O)[C@H](O[C@H]3OC(CN)=CC[C@H]3N)[C@@H](N)C[C@H]2N)OCC1(C)O` (stereo not given in full) is lower in “activity change, negative = cytotoxicity” value: 8.43% for the first, 1.83% for the second.

Compared with `COc1ccc(NS(=O)(=O)c2ccc(N)cc2)nn1`, `Cc1cc(C)nc(NS(=O)(=O)c2ccc(N)cc2)n1` is lower in “activity change, negative = cytotoxicity” value: 0.558% for the first, -2.32% for the second.

Going from `O=C(Cn1ccnc1[N+](=O)[O-])NCCO` to `CN/C(=C\[N+](=O)[O-])NCCSCc1csc(CN(C)C)n1`, the “activity change, negative = cytotoxicity” value falls from 15.2% to 3.28%.

Going from `O=C(O)Cc1cn(-c2ccccc2)nc1-c1ccc(Cl)cc1` to `CN(C(=O)c1c(O)c2ccccc2n(C)c1=O)c1ccccc1`, the “activity change, negative = cytotoxicity” value falls from -1.05% to -2.34%.

First: CC(=O)Nc1cccc(O)c1
Second: CC(C(=O)O)c1ccc2c(c1)Cc1cccnc1O2 (stereo not given)
The “activity change, negative = cytotoxicity” value of the first is lower: 0.641% for the first, 17.1% for the second.

First: C/C(=C(\CCO)SS/C(CCO)=C(\C)N(C=O)Cc1cnc(C)nc1N)N(C=O)Cc1cnc(C)nc1N
Second: C=CCN1C[C@H](C(=O)N(CCCN(C)C)C(=O)NCC)C[C@@H]2c3cccc4[nH]cc(c34)C[C@H]21
The “activity change, negative = cytotoxicity” value of the first is higher: 8.25% for the first, 5.9% for the second.

Compared with `Cn1cc(C(=O)[C@@H]2CCc3nc[nH]c3C2)c2ccccc21`, `O=C1c2cccc(O)c2C(=O)c2c(O)cccc21` is higher in “activity change, negative = cytotoxicity” value: -2.24% for the first, 4.17% for the second.

First: NNC(=O)CP(=O)(c1ccccc1)c1ccccc1
Second: CC(=O)OCC(COC(C)=O)OC(C)=O
The “activity change, negative = cytotoxicity” value of the first is higher: 3.13% for the first, -0.336% for the second.
